# Assay outcomes as filed in PubChem BioAssay.
# Compounds with a hit are over-represented: about 27% of the library has one in this group of screens.
# Cav3 T inh: blocks human Cav3.2 T-type calcium channel; O95180; Cav3.2-expressing cells, Fluo-4 calcium fluorescence FDSS; stronger effect = lower value; B-score at 10 µM; hit rate 4% among 100,000;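 active = single-dose well whose peak fluorescence ratio is a statistical outlier from its plate by either plate-standardised score or position-corrected B-score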
# CYP2C9 inh: inhibitors of human CYP2C9; CYP2C9 Supersomes, luciferin-H conversion, luminescence; inhibition, % at 5 µM; P11712; hit rate 20% among 96,000; AID 777;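 active = blocking of liver enzyme CYP2C9 beyond about 50% at 5 µM, limit read from the data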
# Target sequence (P11712 whole entry, looked up): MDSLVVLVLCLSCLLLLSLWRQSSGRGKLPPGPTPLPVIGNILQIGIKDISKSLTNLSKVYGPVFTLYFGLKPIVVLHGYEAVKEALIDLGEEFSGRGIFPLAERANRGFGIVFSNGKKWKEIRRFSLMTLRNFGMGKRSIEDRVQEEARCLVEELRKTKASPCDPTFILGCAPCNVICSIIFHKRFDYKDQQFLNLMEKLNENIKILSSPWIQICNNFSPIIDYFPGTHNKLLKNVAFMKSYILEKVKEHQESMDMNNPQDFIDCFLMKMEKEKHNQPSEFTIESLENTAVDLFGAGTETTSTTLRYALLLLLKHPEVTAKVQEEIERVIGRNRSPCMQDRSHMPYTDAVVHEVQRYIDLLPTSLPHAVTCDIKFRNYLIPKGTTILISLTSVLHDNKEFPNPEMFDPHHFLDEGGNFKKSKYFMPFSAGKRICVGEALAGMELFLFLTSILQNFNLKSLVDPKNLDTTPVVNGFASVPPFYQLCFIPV
# CYP2C19 inh: human CYP2C19 inhibition; inhibition, % at 5 µM; hit rate 21% among 96,000; CYP2C19 Supersomes, luciferin-H EGE luminescence, 30 min; P33261; AID 778;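 active = CYP2C19 inhibition above a set limit at 5 µM in the primary screen, cut at about 50% in these data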;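 also: plate controls were negative control wells for no effect and 2.5 mM tranylcypromine positive control for full effect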
# CYP2C19 act: increases human CYP2C19 enzyme activity; 96,000 tested, under 10 active; P33261; recombinant CYP2C19, luciferin-H EGE luminescence; stronger effect = higher value; 0 = fully inhibited enzyme, 1 = untreated enzyme; activation factor at 5 µM;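 active = activation factor of at least 2 at 5 µM in the primary screen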;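 also: 0 = wells with 2.5 mM tranylcypromine and 1 = vehicle-only wells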
# CYP2C9 activ: activators of human CYP2C9; P11712; recombinant CYP2C9, luciferin-H conversion, luminescence; stronger effect = higher value; factor 1 = untreated enzyme, 0 = blocked; activation factor at 5 µM; hit rate 1.4% among 96,000; AID 1024;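 active = activation factor of 2 or more for CYP2C9 at a 5 µM dose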;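 also: 0 = sulfaphenazole-blocked wells and 1 = vehicle-only wells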
# * marks the source's active call; other numbers are inactive results; . = not tested or not shown.
SMILES,Cav3 T inh,CYP2C9 inh,CYP2C19 inh,CYP2C19 act,CYP2C9 activ
COc1ccc(OC)c2sc(NC(=O)C3CC3)nc12,-0.104,57.1*,30.7,0.7,0.4
COc1ccc(CN2CCN(c3ccccn3)CC2)c(OC)c1,0.103,15.5,45.7,0.5,0.8
Clc1cccc(Cl)c1NC1=NCCN1,0.114,.,.,.,.
O=C(NC1CCCCC1)C(c1ccc2ncccc2c1)N(Cc1ccccc1)C(=O)c1cccs1 (stereo not given),-2.74,73.3*,10.9,0.9,0.3
CCCCCCNC(=O)Cc1nc2nc(C)cc(C)n2n1,-3.2,-15.4,-11.8,1.1,1.2
Cc1noc(C)c1C(=O)N1CCCc2ccccc21,.,4.1,18.0,0.8,1
Cc1ccc(S(=O)(=O)NCCCCCC(=O)Nc2nccs2)cc1,-2.29,79.7*,73.9*,0.3,0.2
O=C(/C=C/c1ccccc1)NC(=S)NNC(=O)Cc1cccs1,-4.08*,.,.,.,.
CCOC(=O)C1CCN(C(=O)CSc2ccccc2)CC1,0.501,30.7,64.0*,0.4,0.7
CCC(=O)Nc1ccc(F)c(Cl)c1,0.146,-5.5,4.7,1,1.1
COCC(=O)Nc1ccc(S(=O)(=O)NCCc2ccccc2)cc1,1.21,69.0*,95.1*,0,0.3
Cc1ccc(SCCCn2cncn2)cc1,-0.66,31.0,84.2*,0.2,0.7
COc1cccc(CNc2ncc(Br)cc2Br)c1O,-0.0705,-37.1,3.8,1,1.4
CCC(=O)Nc1ccc(S(=O)(=O)NCc2ccco2)cc1,0.127,-5.7,18.0,0.8,1.1
COc1ccc(OC)c(NC(=O)Cc2coc3ccc(C)cc23)c1,-0.963,43.8,53.4*,0.5,0.6
CCCCNC(=O)CN1C(=O)NC2(CCCc3ccccc32)C1=O (stereo not given),0.111,68.2*,-5.7,1.1,0.3
O=C(Nc1ccc(S(=O)(=O)NCCc2ccccc2)cc1)c1ccc(Br)o1,-0.00268,3.5,-10.8,1.1,1
O=C(COC(=O)CC1CC2CCC1C2)NC(=O)NCc1ccco1 (stereo not given),-2.17,69.5*,63.4*,0.4,0.3
CCOC(=O)[C@@H]1[C@H]2COc3ccc(Br)cc3[C@@H]2N2C(=O)N(c3ccc(Cl)cc3)C(=O)[C@]12C,-0.124,.,.,.,.
O/N=C/c1cc(Cl)ccc1OCc1ccccc1Cl,0.206,60.8*,20.6,0.8,0.4
CC(C)c1nnc(NC(=O)CSc2nc3ccccc3s2)s1,-2.29,42.8,-3.1,1,0.6
CC(C)C[C@H](NC(=O)c1nc[nH]c1C(=O)N(C)Cc1ccccc1)C(=O)OC(C)(C)C,0.00727,.,.,.,.
O=C(COc1ccc(Cl)cc1)Nc1nnc(-c2ccc3c(c2)CCCC3)o1,.,-4.2,-4.3,1,1
COc1cc(OC)c(C2C(C(=O)Nc3ccc(C)cc3C)=C(C)Nc3ncnn32)cc1OC (stereo not given),-0.469,-22.3,-11.1,1.1,1.2
CCOC(=O)c1cc2c(=O)n3ccccc3nc2n(Cc2ccccc2Cl)c1=N,.,56.8*,22.3,0.8,0.4
SMILES,Cav3 T inh,CYP2C9 inh,CYP2C19 inh,CYP2C19 act,CYP2C9 activ
CCOCCCn1c(=S)[nH]c2cc3c(cc2c1=O)OCO3,.,47.5,67.6*,0.3,0.5
CCOc1cc(C(=O)NCCOC)ccc1OC,0.749,-3.2,1.9,1,1
O=S(=O)(Nc1nc(-c2sccc2Cl)cs1)c1cc(Cl)ccc1Cl,-7.06*,99.1*,90.4*,0.1,0
CCc1nnc(NC(=O)CSc2ncnc3c2cnn3-c2ccc(OC)cc2)s1,0.275,28.3,31.5,0.7,0.7
O=C(CCc1nc(-c2ccccc2)no1)NCCc1ccccc1,-0.0258,36.1,46.0,0.5,0.6
N#Cc1c(N)nc2c(c1N)CC(=O)N2c1ccc(Cl)cc1,1.17,30.5,51.5*,0.5,0.7
CCc1nc(NCCCCCO)c2nnn(Cc3ccccc3F)c2n1,-2.63,56.4*,44.9,0.6,0.4
COc1ccc(N2Cc3ccccc3C2)cc1Cl,0.289,58.3*,12.5,0.9,0.4
COc1ccccc1OCC(=O)NCc1ccco1,-0.142,-0.1,16.8,0.8,1
CCOC(=O)C1=C(c2cccc(F)c2)NC(=S)NC1C (stereo not given),-0.0634,6.1,71.5*,0.3,0.9
